# Measured values reported in PubChem BioAssay (Tox21).
# “And” between values parts separate entries of the source, which are not always exact repeats. Equal entries are not always repeated. Results filed as inconclusive are left out. A call without a number means that no potency is given here. Some structures have more than one record in an assay (separate samples or runs), and their calls can disagree. The source made the active and inactive calls. Unless noted, the call rests on the fitted dose curve.
# Columns and labels:
# [1] = Nuclear factor erythroid 2-related factor 2/antioxidant responsive element (Nrf2/ARE) small molecule agonists: luciferase reporter gene qHTS assay in human keratinocytes (AID 1919969); further: nearly all actives have a fitted effect of over 35% in size; further: potency means the concentration at half of the fitted maximal effect
# [2] = molecular target: Gonadotropin-releasing hormone receptor (Homo sapiens) (UniProt P30968); assay: Human gonadotropin-releasing hormone receptor (GnRHR) small molecule agonists, calcium flux assay in GnRHR-HEK293 cells (AID 1920063); further: nearly all actives have a fitted effect of over 35% in size
# Procedure, shortened: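 GnRHR-HEK293, 1500 cells/well, 18 h 37 C/5% CO2; Ca dye 1 h 37 C; cpd pinned (DMSO), agonist mode; kinetic FL 480/540, 3 min, 1 s reads; 15 conc, n=3.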
# [3] = molecular target: KiSS-1 receptor (Homo sapiens) (UniProt Q969F8); assay: Human kisspeptin (KISS1R) small molecule agonists, calcium flux assay in KISS1R-HEK293 cells (AID 1920064; active means well fitted activation curve with a large enough effect in the repeat runs)
# Procedure, shortened: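 Stable human KISS1R HEK293 line; 18 h plating, 37 C/5% CO2; calcium dye 1 h 37 C; compound pin transfer; kinetic fluorescence Ex/Em 480/540, 3 min.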
# [4] = G protein-coupled receptor (GPCR) small molecule agonists, calcium flux assay: HEK293 wild type cell line counter screen (AID 1920065)
# Procedure, shortened: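 Kinetic fluorescence at Ex/Em 480/540, recorded every second over 3 min, served as the read-out after compound addition. Each compound was tested at 15 concentrations in triplicate on cells pre-loaded with calcium dye for 1 h.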
# [5] = p53 small molecule agonists, cell-based qHTS assay with human liver microsomes: qHTS cell viability counter screen (AID 1963579); further: nearly all actives have a fitted effect of over 45% in size
# Procedure, shortened: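 Seed p53RE-bla cells at 4,000 per well; incubate 5 h at 37 C; add compound, human liver microsomes and NADPH; incubate 16 h at 37 C; add CellTiter-Glo; after 30 min at room temperature, read luminescence.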
# [6] = p53 small molecule agonists, cell-based qHTS assay: qHTS cell viability counter screen (AID 1963581); further: nearly all actives have a fitted effect of over 45% in size
# Procedure, shortened: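 HCT-116 p53RE-bla cells, 4,000/well, plated 5 h before compound pin transfer; 16 h at 37 C; bla substrate 2 h RT; then CellTiter-Glo, 30 min RT, luminescence.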
# [7] = molecular target: 5-hydroxytryptamine receptor 2A (Homo sapiens) (UniProt P28223); assay: 5-hydroxytryptamine receptor 2A (HTR2A) small molecule antagonists, cell-based qHTS assay (AID 1963586); further: nearly all actives have a fitted effect of over 45% in size
# Procedure, shortened: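 Antagonist-mode intracellular calcium assay: DOI (4 nM) added after 5 min compound pre-incubation at room temperature to dye-loaded HTR2A-CHO cells. Fluorescence followed for 3 min, sampled every second.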
# [8] = molecular target: 5-hydroxytryptamine receptor 2A (Homo sapiens) (UniProt P28223); assay: 5-hydroxytryptamine receptor 2A (HTR2A) small molecule agonists, cell-based qHTS assay (AID 1963587); further: nearly all actives have a fitted effect of over 30% in size; further: potency means the concentration at half of the fitted maximal effect
# Procedure, shortened: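 CHO cells stably expressing human HTR2A, plated 18 h, loaded with calcium dye 1 h at 37 C. Agonist mode: compounds added and intracellular calcium fluorescence recorded kinetically for 2 min at 1 sec intervals.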
# [9] = molecular target: Muscarinic acetylcholine receptor M1 (Homo sapiens) (UniProt P11229); assay: Cholinergic receptor muscarinic 1 (CHRM1) small molecule antagonists, cell-based qHTS assay (AID 1963588); further: nearly all actives have a fitted effect of over 40% in size
# Procedure, shortened: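 CHRM1-CHO calcium-flux assay, antagonist mode. Cells were seeded 18 h, dye-loaded 1 h at 37 C and given compound for 5 min at RT, then acetylcholine was added at 50nM. FDSS fluorescence was read 3 min; 15 concentrations, three runs.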
# [10] = molecular target: Muscarinic acetylcholine receptor M1 (Homo sapiens) (UniProt P11229); assay: Cholinergic receptor muscarinic 1 (CHRM1) small molecule agonists, cell-based qHTS assay (AID 1963589); further: nearly all actives have a fitted effect of over 35% in size
# Procedure, shortened: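 Human M1 in stable CHO line; 18 h plating, 1 h dye load 37 C; cpd added (agonist mode); Ca2+ fluorescence kinetic read, 1 s intervals; 15 conc, 3 runs.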
# [11] = cAMP Responsive Elements (CRE) small molecule agonists, cell-based qHTS assay (AID 1963590)
# Procedure, shortened: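 HEK 293T CRE-bla, 2,000 cells/well, 18 h preincubation 37 C/5% CO2; cpds (DMSO) pinned, 3 h; LiveBLAzer B/G FRET substrate, 2 h RT.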
# [12] = cAMP Responsive Elements (CRE) small molecule antagonists, cell-based qHTS assay (AID 1963591; active means well fitted inhibition curve with a large enough effect in the signal ratio in the repeat runs, not every such curve was filed as active; the % refers to the signal ratio)
# Procedure, shortened: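 Beta-lactamase reporter read by FRET substrate (LiveBLAzer B/G) after 2 h at room temperature. CRE-bla HEK293T cells had received compound plus 0.25 uM (final) NKH477 for 3 h at 37 °C.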
# [13] = molecular target: Beta-2 adrenergic receptor (Homo sapiens) (UniProt P07550); assay: Adrenergic beta2 receptor (ADRB2) small molecule antagonists, cell-based qHTS assay (AID 1963592); further: nearly all actives have a fitted effect of over 50% in size; further: potency means the concentration at half of the fitted maximal effect
# Procedure, shortened: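 Cells (CHO, stable ADRB2 overexpression) incubated 18-20hr at 37C; compounds added from DMSO; agonist mix (1nM isoproterenol, 100uM IBMX, 25uM Ro-20-1724) added; 0.5hr RT; d2-cAMP and anti-cAMP-cryptate added; 1hr RT; 665/615 nm read.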
# [14] = molecular target: Beta-2 adrenergic receptor (Homo sapiens) (UniProt P07550); assay: Adrenergic beta2 receptor (ADRB2) small molecule agonists, cell-based qHTS assay (AID 1963593);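 further: CHO cells stably overexpressing human ADRB2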
# Procedure, shortened: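 CHO cells stably over-expressing ADRB2 were plated overnight at 37C, then dosed with compounds plus a stimulation mix containing 100uM IBMX and 25uM Ro-20-1724 for 0.5hr at room temperature. cAMP was measured by HTRF competition, 1hr.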
# [15] = molecular target: D(2) dopamine receptor (Homo sapiens) (UniProt P14416); assay: Dopamine D2 receptor (DRD2) small molecule antagonists, cell-based qHTS assay (AID 1963595; active means well fitted inhibition curve with a large enough effect in the signal ratio in the repeat runs, with a control signal flat; the % refers to the signal ratio)
# Procedure, shortened: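 HEK293 cells stably expressing DRD2, preincubated with 0.1 mM Ro20-1724 and compounds 10 min, were stimulated with 200 nM NKH477 plus 12 nM quinpirole for 30 min at room temperature; cAMP measured by HTRF (665/620 nm).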
# [16] = p53 small molecule agonists, cell-based qHTS assay with human liver microsomes (AID 1963577)
# Procedure, shortened: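 Cells carrying a p53-responsive bla reporter were rested 5 h (37 C, 5% CO2) before compound transfer. Human liver microsomes plus NADPH, 0.5 mg/mL final apiece, supplied metabolism during the 16 h 37 C exposure.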
# [17] = p53 small molecule agonists, cell-based qHTS assay with rat liver microsomes: qHTS cell viability counter screen (AID 1963580); further: nearly all actives have a fitted effect of over 45% in size
# Procedure, shortened: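 p53RE-bla HCT-116 cells were exposed 16 h at 37 C to compounds with rat liver microsomes (0.5 mg/mL) and NADPH (0.5 mg/mL). Viability was measured in the same wells as ATP content by CellTiter-Glo luminescence.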
# [18] = p53 small molecule agonists, cell-based qHTS assay (AID 1963582; active means well fitted activation curve with a large enough effect in the signal ratio in the repeat runs, not every such curve was filed as active; the % refers to the signal ratio)
# Procedure, shortened: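 Reporter line: p53RE-bla. Pre-incubation 5 h, 37 C, 5% CO2; compound (DMSO, pin tool) 16 h, 37 C; B/G FRET substrate 2 h RT; fluorescence intensity read.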
# [19] = molecular target: D(2) dopamine receptor (Homo sapiens) (UniProt P14416); assay: Dopamine D2 receptor (DRD2) small molecule agonists, cell-based qHTS assay (AID 1963594); further: nearly all actives have a fitted effect of over 35% in size
# Procedure, shortened: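 HEK293 cells stably expressing human DRD2, pre-treated with PDE inhibitor Ro20-1724 (0.1 mM final) and compound 10 min at room temperature, then stimulated with NKH477 (200nM […]) for 30 min. cAMP read by HTRF (665/620 nm).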
# [20] = p53 small molecule agonists, cell-based qHTS assay with rat liver microsomes (AID 1963578)
# Procedure, shortened: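 Fluorescence from a beta-lactamase reporter under a p53 response element was measured after cells had been incubated 16 h at 37 C with test compound and rat liver microsomes plus NADPH (0.5 mg/mL final each).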
# Sequence of Beta-2 adrenergic receptor (Homo sapiens) (P07550 whole entry, looked up): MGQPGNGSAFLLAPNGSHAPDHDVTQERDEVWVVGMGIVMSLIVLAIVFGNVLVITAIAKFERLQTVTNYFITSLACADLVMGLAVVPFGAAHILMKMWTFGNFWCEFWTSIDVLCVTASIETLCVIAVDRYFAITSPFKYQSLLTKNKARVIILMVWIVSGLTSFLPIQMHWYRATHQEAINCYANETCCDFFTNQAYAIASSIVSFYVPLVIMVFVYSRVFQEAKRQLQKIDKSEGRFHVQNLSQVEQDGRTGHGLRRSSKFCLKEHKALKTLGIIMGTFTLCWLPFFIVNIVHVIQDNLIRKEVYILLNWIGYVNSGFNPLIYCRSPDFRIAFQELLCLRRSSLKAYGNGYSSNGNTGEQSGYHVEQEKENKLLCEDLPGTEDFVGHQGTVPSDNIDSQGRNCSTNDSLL
# Sequence of 5-hydroxytryptamine receptor 2A (Homo sapiens) (P28223 whole entry, looked up): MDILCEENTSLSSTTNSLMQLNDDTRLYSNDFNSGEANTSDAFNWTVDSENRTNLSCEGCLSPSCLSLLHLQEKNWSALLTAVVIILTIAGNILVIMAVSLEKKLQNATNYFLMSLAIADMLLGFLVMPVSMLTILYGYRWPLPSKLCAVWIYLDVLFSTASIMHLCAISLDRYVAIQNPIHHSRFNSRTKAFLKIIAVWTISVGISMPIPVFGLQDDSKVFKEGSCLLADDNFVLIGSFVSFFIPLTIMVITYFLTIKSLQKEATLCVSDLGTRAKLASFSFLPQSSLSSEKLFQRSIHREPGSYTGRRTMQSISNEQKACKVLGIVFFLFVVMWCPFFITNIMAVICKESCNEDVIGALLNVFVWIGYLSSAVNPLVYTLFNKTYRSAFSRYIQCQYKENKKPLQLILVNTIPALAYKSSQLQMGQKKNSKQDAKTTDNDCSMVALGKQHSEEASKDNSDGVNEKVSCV
# Sequence of D(2) dopamine receptor (Homo sapiens) (P14416 whole entry, looked up): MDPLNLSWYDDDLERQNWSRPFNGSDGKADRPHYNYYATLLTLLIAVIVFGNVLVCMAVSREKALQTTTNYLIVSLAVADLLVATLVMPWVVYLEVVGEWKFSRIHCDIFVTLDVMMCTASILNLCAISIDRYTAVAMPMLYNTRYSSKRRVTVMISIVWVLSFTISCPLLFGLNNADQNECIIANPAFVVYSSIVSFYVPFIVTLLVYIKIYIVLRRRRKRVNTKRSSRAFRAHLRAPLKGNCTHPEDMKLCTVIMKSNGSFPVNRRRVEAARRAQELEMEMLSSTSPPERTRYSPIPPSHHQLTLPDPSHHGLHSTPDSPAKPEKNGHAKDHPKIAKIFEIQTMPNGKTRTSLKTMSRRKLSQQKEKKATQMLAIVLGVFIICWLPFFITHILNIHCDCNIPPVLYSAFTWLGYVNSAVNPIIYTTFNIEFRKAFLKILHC
# Sequence of Muscarinic acetylcholine receptor M1 (Homo sapiens) (P11229 whole entry, looked up): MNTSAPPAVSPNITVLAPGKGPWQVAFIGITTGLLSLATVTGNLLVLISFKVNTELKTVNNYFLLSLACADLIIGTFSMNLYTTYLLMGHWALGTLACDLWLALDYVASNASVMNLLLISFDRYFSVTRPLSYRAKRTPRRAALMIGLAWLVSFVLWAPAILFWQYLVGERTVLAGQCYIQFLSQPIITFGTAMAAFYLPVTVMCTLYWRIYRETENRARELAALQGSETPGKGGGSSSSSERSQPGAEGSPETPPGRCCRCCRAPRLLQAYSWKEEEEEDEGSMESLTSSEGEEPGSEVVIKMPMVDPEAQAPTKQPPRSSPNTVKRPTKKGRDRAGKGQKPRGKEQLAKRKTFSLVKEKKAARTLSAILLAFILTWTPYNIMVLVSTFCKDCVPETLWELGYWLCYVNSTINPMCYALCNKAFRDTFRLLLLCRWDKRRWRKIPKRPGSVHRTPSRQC
# Sequence of Gonadotropin-releasing hormone receptor (Homo sapiens) (P30968 whole entry, looked up): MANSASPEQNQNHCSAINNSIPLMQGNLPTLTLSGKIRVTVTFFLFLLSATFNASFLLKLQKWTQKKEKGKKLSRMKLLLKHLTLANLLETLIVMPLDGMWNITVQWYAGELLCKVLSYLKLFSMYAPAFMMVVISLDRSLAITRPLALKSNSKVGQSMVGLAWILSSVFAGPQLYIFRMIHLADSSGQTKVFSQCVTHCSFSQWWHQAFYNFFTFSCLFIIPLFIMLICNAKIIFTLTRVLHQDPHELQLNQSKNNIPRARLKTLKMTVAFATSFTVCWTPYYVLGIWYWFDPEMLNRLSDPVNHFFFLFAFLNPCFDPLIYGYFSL
# Sequence of KiSS-1 receptor (Homo sapiens) (Q969F8 whole entry, looked up): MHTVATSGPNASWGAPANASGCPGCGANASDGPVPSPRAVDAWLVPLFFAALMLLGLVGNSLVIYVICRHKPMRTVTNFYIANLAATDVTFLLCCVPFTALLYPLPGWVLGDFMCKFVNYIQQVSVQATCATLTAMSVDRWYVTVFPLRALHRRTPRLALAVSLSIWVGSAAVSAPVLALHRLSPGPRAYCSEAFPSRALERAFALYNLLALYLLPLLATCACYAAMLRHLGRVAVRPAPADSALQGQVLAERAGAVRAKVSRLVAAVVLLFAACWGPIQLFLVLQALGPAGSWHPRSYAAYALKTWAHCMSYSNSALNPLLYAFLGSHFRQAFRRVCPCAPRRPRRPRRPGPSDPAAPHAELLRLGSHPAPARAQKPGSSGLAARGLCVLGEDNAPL
SMILES,Potency [1],Potency [2],Potency [3],Potency [4],Potency [5],Potency [6],Potency [7],Potency [8],Potency [9],Potency [10],Potency [11],Potency [12],Potency [13],Potency [14],Potency [15],Potency [16],Potency [17],Potency [18],Potency [19],Potency [20]
COc1ccc(COC(C)=O)cc1,inactive,inactive,inactive,inactive,inactive,inactive,inactive,inactive,inactive,inactive,inactive,inactive,inactive,inactive,inactive,,,,,
CCCCCCCCO[C@@H]1O[C@H](CO)[C@@H](O)[C@H](O)[C@H]1O,inactive,inactive,inactive,inactive,inactive,inactive,inactive,inactive,inactive,,inactive,inactive,inactive,inactive,,inactive,inactive,inactive,inactive,
CC(=O)/C=C/C1C(C)=CCCC1(C)C (stereo not drawn),inactive,inactive,inactive,inactive,inactive,inactive,inactive,inactive,inactive,inactive,inactive,inactive,inactive,inactive,inactive,,inactive,,inactive,
CCCCCCCCSCC,inactive,inactive,inactive,inactive,,inactive,inactive,inactive,inactive,inactive,inactive,inactive,inactive,inactive,inactive,inactive,inactive,inactive,inactive,inactive
CCC(=O)OC(C)(C)C1CC=C(C)CC1 (stereo not drawn),inactive,inactive,inactive,inactive,inactive,,inactive,inactive,inactive,inactive,inactive,inactive,inactive,inactive,inactive,inactive,inactive,inactive,inactive,inactive
CCCCCCCCCCCCC(=O)O,inactive,inactive,inactive,inactive,inactive,inactive,inactive,inactive,inactive,inactive,inactive,inactive,inactive,inactive,inactive,inactive,inactive,,inactive,inactive
NNC(=O)c1cccc(C(=O)NN)c1,inactive,inactive,inactive,inactive,,inactive,inactive,inactive,inactive,inactive,inactive,inactive,inactive,inactive,,inactive,inactive,inactive,inactive,inactive
CC(C)CC(O)Cc1ccccc1 (stereo not drawn),inactive,inactive,inactive,inactive,inactive,inactive,,inactive,inactive,inactive,inactive,,inactive,inactive,inactive,,inactive,inactive,inactive,inactive
CCCCOCCOCCOCCO,inactive,inactive,inactive,inactive,inactive,,inactive,inactive,inactive,inactive,inactive,inactive,30.3 µM (active) and inactive,inactive,inactive,inactive,inactive,inactive,inactive,inactive
O=C(Oc1ccccc1)c1ccccc1,inactive,inactive,inactive,inactive,inactive,inactive,inactive,55 µM (active) and inactive,inactive,inactive,inactive,inactive,inactive,inactive,,,inactive,,inactive,
C=C(C)[C@@H]1CCC2=CCC[C@@H](C)[C@]2(C)C1,inactive,inactive,inactive,inactive,inactive,inactive,inactive,inactive,inactive,inactive,inactive,inactive,inactive,inactive,inactive,inactive,inactive,inactive,inactive,
COC(=O)c1ccccc1C,inactive,inactive,inactive,inactive,inactive,,inactive,inactive,inactive,inactive,inactive,inactive,,inactive,inactive,inactive,inactive,inactive,inactive,inactive
O=C(O)[C@@H](O)[C@H](O)[C@H](O)[C@@H](O)C(=O)O,inactive,inactive,inactive,inactive,inactive,inactive,inactive,inactive,inactive,inactive,inactive,inactive,inactive,inactive,inactive,inactive,inactive,inactive,inactive,
Nc1ccc(O)cc1,28.4 µM (active),inactive,inactive,inactive,inactive,inactive,,inactive,inactive,inactive,,inactive,inactive,inactive,inactive,,inactive,,inactive,
COc1c2ccoc2cc2oc(=O)ccc12,inactive,inactive,inactive,inactive,inactive,inactive,inactive,inactive,inactive,inactive,inactive,inactive,inactive,inactive,inactive,inactive,inactive,inactive,inactive,
Cl/C(=C\n1cncn1)c1ccc(Cl)cc1Cl,inactive,inactive,inactive,inactive,inactive,inactive,inactive,inactive,inactive,,inactive,inactive,inactive,inactive,inactive,inactive,inactive,,inactive,inactive
COC(=O)c1c(Cl)c(Cl)c(C(=O)OC)c(Cl)c1Cl,30.6 µM (active),inactive,inactive,inactive,,inactive,inactive,inactive,,,inactive,,inactive,,inactive,,inactive,inactive,inactive,inactive
Cn1cc(S(C)=O)c(=O)c2ccc(F)cc21 (stereo not drawn),inactive,inactive,inactive,inactive,inactive,inactive,inactive,inactive,,,inactive,inactive,inactive,inactive,inactive,inactive,inactive,,,inactive
C=CC(C)(CCC=C(C)C)OC=O (stereo not drawn),inactive,inactive,inactive,inactive,,inactive,inactive,inactive,inactive,inactive,inactive,inactive,inactive,inactive,inactive,inactive,inactive,inactive,inactive,
COc1ccc(N)c(OC)c1,inactive and 68.6 µM (active),inactive,inactive,inactive,inactive,,inactive,inactive,inactive,inactive,inactive,inactive,inactive,,inactive,inactive,inactive,inactive,inactive,inactive
O=C(O)c1ccccc1[N+](=O)[O-],inactive,inactive,inactive,inactive,inactive,inactive,inactive,,inactive,inactive,inactive,inactive,inactive,,inactive,inactive,inactive,,inactive,inactive
Nc1nc(N)nc(-c2ccccc2)n1,inactive,inactive,inactive,inactive,inactive,inactive,inactive,inactive,inactive,inactive,inactive,inactive,inactive,,inactive,,inactive,,inactive,
O=[N+]([O-])c1ccc2nc[nH]c2c1,inactive,inactive,inactive,inactive,inactive,inactive,inactive,inactive,inactive,inactive,inactive,inactive,inactive,inactive,inactive,,inactive,,inactive,
Cc1cccc(C)c1NC(=O)CC12CCCN1CCC2,inactive,inactive,inactive,inactive,inactive,inactive,inactive,,inactive,inactive,,inactive,inactive,inactive,,inactive,inactive,inactive,inactive,inactive
Cc1ccc(C(C)(C)O)cc1,inactive,inactive,inactive,inactive,inactive,inactive,inactive,inactive,inactive,inactive,inactive,inactive,inactive,,inactive,inactive,,inactive,inactive,inactive
CCC(C)(O)CCC=C(C)C (stereo not drawn),inactive,inactive,inactive,inactive,inactive,inactive,inactive,inactive,inactive,inactive,inactive,inactive,inactive,inactive,inactive,,inactive,inactive,inactive,
CO[Si](CCCOCC1CO1)(OC)OC (stereo not drawn),inactive,inactive,inactive,inactive,inactive,inactive,inactive,inactive,inactive,inactive,inactive,inactive,inactive,,inactive,inactive,inactive,inactive,inactive,
CC1(C)[C@H]2CC[C@](C)(C2)[C@H]1O,inactive,inactive,inactive,inactive,inactive,inactive,inactive,inactive,inactive,inactive,inactive,inactive,inactive,inactive,,inactive,,inactive,inactive,inactive
CCOc1ccccc1OCC,inactive,inactive,inactive,inactive,inactive,inactive,inactive,,inactive,inactive,inactive,inactive,inactive,inactive,inactive,inactive,inactive,inactive,inactive,inactive
